# Only some compounds are listed: those with a hit (about 9.5% of all), similar ones and a draw of the others.
# RE007 growth inh: less growth of the S. pombe RE007 Vpr strain; S. pombe RE007 Vpr strain, BacTiter-Glo ATP luminescence, 24 h; Potency, µM (highest dose often 92.2 µM), for the others: at the top dose activity change, negative = less growth, usual class: inhibitors; hit rate 0.21% among 360,000; AID 651644; active = well fitted falling curve with a large enough effect; inconclusive = small, poorly fitted or top-dose-only effect; inactive = no such curve, though single readings can be large or run the other way; also: % is scaled to controls: 0 for no effect and ±100 for the full control effect; nearly all actives have a fitted effect of over 50% in size
#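 Fission yeast RE007 carrying one integrated HIV-1 vpr copy, seeded at OD 0.01 in PMG+AL medium with 23 nL pinned compound. Grown 24 h at 30 degrees; viability read by BacTiter-Glo luminescence after 5 min.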
# Pf growth 48h: inhibits P. falciparum growth in the first generation, 48 h | P. falciparum luciferase growth in erythrocytes, 48 h | Potency, µM (titrated, usually from 28.7 µM), for inactives: top-dose activity change, negative = inhibition, actives largely listed as inhibitors | hit rate 5.9% among 310,000; also: % is scaled to controls: 0 for no effect and ±100 for the full control effect
#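 Parasite viability was followed by luminescence of a genomically integrated firefly luciferase. Cultures held 0.1% parasitemia at 2% hematocrit (final), incubated under 5% CO2 at 37 C.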
# Pf growth 96h: P. falciparum growth inhibition at 96 hours; P. falciparum luciferase reporter growth, 96 h; Potency, µM (titrated, usually from 28.7 µM), for the others: at the highest dose activity change, negative = inhibition, hits mostly inhibitors; hit rate 6.9% among 320,000; also: % is scaled to controls: 0 for no effect and ±100 for the full control effect
#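 Two-generation exposure (96 h) targets delayed-death phenotype. Reporter parasites carrying integrated firefly luciferase, in red cells at 2% hematocrit and 0.05% parasitemia final, kept at 37 C, 5% CO2; luminescence loss indicates inhibition.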
# NS1 function inh: inhibitors of influenza NS1 protein function; Potency, µM (highest dose often 46.1 µM), for inactives: at the highest dose activity, positive = more growth; hit rate 0.4% among 270,000; AID 2326; calls by dose curve; also: actives are rising curves; nearly all actives have a fitted effect of over 50% in size
#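 Read-out: OD600 growth recovery of NS1-expressing budding yeast. Cells grown overnight at 30C in -URA glucose medium, washed, resuspended and diluted 1:100 in 2% galactose assay medium, pH 6.0. Same strain lacking NS1 served as positive control.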
# SARS PLP yeast: SARS-CoV PLP inhibition in yeast | S. cerevisiae expressing SARS-CoV PLpro, growth rescue | Potency, µM (doses to about 32.9 µM), without a hit: top-dose activity, positive = growth rescue, actives largely listed as activators | hit rate 0.19% among 330,000 | AID 485353; calls by dose curve; also: 0% is about no effect; nearly all actives have a fitted effect of over 55% in size
# An asterisk follows results filed as active; u = inconclusive; x = no result shown; [ ] = another dose, or the depositor's remark. Unless noted, calls follow the shape of the dose curve; as a rule, active = well fitted inhibition curve with a large enough effect; inconclusive = small, poorly fitted or top-dose-only effect, or another doubt; inactive = no such curve, though single readings can be large or run the other way. Potency is read from the fitted curve at half-maximal effect.
SMILES,RE007 growth inh,Pf growth 48h,Pf growth 96h,NS1 function inh,SARS PLP yeast
O=C(NCCCCNC(=O)c1ccc(Br)cc1)c1ccc(Br)cc1,-5%,1%,56%,5%,-2%
Cc1cccc(COCC(Cc2ccccc2)N2CCN(C(=O)c3ccc(Cl)c(Cl)c3)CCC2=O)c1 (stereo not given),2%,u,u,29%,-13%
Oc1cc(NCc2ccc(F)cc2)cc2cccnc12,x,2.6µM*,1.9µM*,x,0%
Cc1ccc(NC(=O)c2ccc(S(=O)(=O)NCC3CCCO3)cc2)cc1 (stereo not given),-8%,-18%,-23%,1%,-4%
Cc1nn(C(C)C(=O)NCCCc2ccccc2)c(=O)c2nn(-c3ccccc3)c(C)c12 (stereo not given),2%,-23%,u,12%,3%
COc1cc(Nc2c3ccccc3nc3ccccc23)cc(OC)c1OC,-6%,7.4µM*,u,-2%,-1%
CCOCCCNC(=O)Cn1cc2c(n1)CCCC2,4%,-4%,25%,7%,-14%
COc1ccc(NC(=O)CN2CCN(C(=O)c3ccco3)CC2)c(OC)c1,10%,10µM*,-16%,-8%,-1%
COc1ccc(C(=O)N2CCCc3ccccc32)cc1,-15%,-11%,0.26µM*,-19%,-5%
O=C(NC(=S)N1CCN(c2ccccc2)CC1)c1ccccc1,x,10µM*,4.7µM*,17%,12%
O=C1/C(=C/c2cccnc2)Sc2ccccc21,28µM*,u,7.4µM*,-12%,-13%
Cc1ccc(-c2nnc3c4ccccc4c(C)nn23)cc1NC(=O)c1ccco1,x,x,x,1%,x
CSc1nc(SCC(N)=O)c2c3c(sc2n1)CN(C)CC3,19%,3.3µM*,0.59µM*,7%,4%
O=C(COC(=O)CC12CC3CC(CC(C3)C1)C2)Nc1cccnc1Cl,39%,-1%,29%,-6%,1%
COCCNC(=O)CN(C(=O)CCC(=O)Nc1nccs1)c1ccc2c(c1)OCO2,9%,16%,u,-2%,6%
COC(=O)COc1cccc(NC(=O)c2cccc(C)c2)c1,-11%,10%,10µM*,-38%,0%
CCn1c(SCc2ccc(C(=O)Nc3nccs3)cc2)nnc1-c1ccc(NC(C)=O)cc1,-12%,u,13µM*,24%,9%
COc1ccccc1CNC(=O)c1cccnc1,-8%,-1%,12µM*,7%,-1%
Cc1nsc(Nc2ccc([N+](=O)[O-])cc2)c1C#N,-11%,7%,8%,0%,0%
C=CCn1c(SCC(=O)N(C)C)nc2sc3c(c2c1=O)CCC3,-2%,-7%,-14%,0%,3%
Cn1c(N2CCCC2)nc2c1c(=O)n(Cc1cccc(F)c1)c(=O)n2C,4%,u,10µM*,-1%,1%
Cc1nnc(SCC(=O)Nc2nnc(SCc3cccc(Br)c3)s2)s1,-12%,8%,7.4µM*,2%,-9%
O=C(CN(C(=O)CSc1nnc(COc2ccccc2)o1)c1ccc(F)cc1)NC1CCCCC1,7%,12µM*,u,-22%,-1%
CCn1c(COc2ccccc2)nnc1SCC(=O)CC(=O)Nc1ccccc1OC,8%,13µM*,7.4µM*,u,3%
O=C(COC(=O)CCc1ccc(S(=O)(=O)N2CCOCC2)cc1)Nc1ccccc1OC(F)F,8%,x,x,x,15%
SMILES,RE007 growth inh,Pf growth 48h,Pf growth 96h,NS1 function inh,SARS PLP yeast
CC1CC(C)CN(CCC(=O)Nc2ccc(Br)cc2)C1 (stereo not given),2%,-7%,7.4µM*,-3%,0%
COc1ccc(CN(C)C(=O)CCl)cc1,-1%,13µM*,10µM*,x,-1%
O=C(COc1ccc(Br)cc1F)NC1CC1,10%,x,x,x,7%
COc1ccccc1NC(=S)N=Nc1c(O)[nH]c2ccc(Br)cc12,0%,0.93µM*,1µM*,-1%,-3%
C=CCn1c(NC(=O)c2ccco2)nc2ccccc21,-9%,12µM*,11%,-39%,3%
CC(C)N1C(=O)c2ccccc2C1C(=O)NCCc1ccccc1 (stereo not given),7%,16%,8.3µM*,2%,0%
CCN(CC(=O)Nc1ccc(NC(C)=O)cc1)C(=O)CSc1ncnc2sc(C)c(C)c12,1%,-4%,14%,x,x
COc1ccccc1OCC(=O)Nc1cc(S(=O)(=O)N2CCOCC2)ccc1N1CCCCC1,-3%,x,x,x,-10%
CN(CC/C=C1/c2ccccc2CSc2ccccc21)CCCO,7%,12µM*,13µM*,-2%,9%
O=C(c1ccc(C(F)(F)F)cc1)N1CCC(=O)N(C(COCc2ccccc2)Cc2ccccc2)CC1 (stereo not given),-23%,u,8.3µM*,-25%,-11%
Cc1ccc(C(=O)CSc2nnc(-c3ccco3)n2Cc2ccccc2)cc1,-22%,29%,7.4µM*,-25%,6%
CCOc1ccc2[nH]cc(C(=O)NCc3ccc(F)cc3)c(=O)c2c1,0%,u,0%,13%,-12%
Cc1cc(N2CCN(C3CCCCC3)CC2)nc2cccc(O)c12,-3%,2.9µM*,u,9%,4%
Cc1ccc(CNCc2cc3c(C(C)(C)C)nn(-c4ccccc4)c3[nH]c2=O)cc1,u,0.37µM*,x,-32%,-14%
N#CC1=C(N)Oc2cc(O)ccc2C1c1ccc(Br)s1 (stereo not given),12%,1%,11%,19%,1%
CCC(=NCc1ccccc1)C1=C(O)C(C(=O)OC)C(C)(C)CC1=O (stereo not given),-8%,7%,12µM*,-7%,5%
COCCOC(=O)C1=C(C)N=C2SCCC(=O)N2C1c1ccc(OC(=O)c2ccco2)cc1 (stereo not given),1%,x,3%,2%,3%
Cc1cc(C(=O)CN2C(=O)c3ccccc3S2(=O)=O)c(C)n1CC1CCCO1 (stereo not given),40%,2.1µM*,10%,0%,-2%
COC(=O)C1CC(C(=O)OC)C2C(C(=O)OC)CC(C(=O)OC)C12 (stereo not given),-2%,x,x,x,x
S=C(NC1CC1)N1CCN(c2ccc(Cl)cc2)CC1,5%,-6%,0%,-5%,-1%
CCN(CC)CCN1C(=O)c2oc3ccccc3c(=O)c2C1c1cccc(Br)c1 (stereo not given),2%,u,0.93µM*,-12%,-11%
Nn1cnc2scc(-c3ccc(Cl)cc3)c2c1=O,20%,4%,5.2µM*,-7%,0%
CC1(C(=O)O)C2CCC(O2)C1(C)C(=O)O (stereo not given),x,x,x,-41%,x
COc1ccc(OC)c(NC(=O)C2(C)CCN2C(=O)C2(c3ccc(Cl)cc3)CCC2)c1 (stereo not given),1%,x,x,x,x
